From the supplement of paper PMC3334620
In all, about 33,000 sequences were measured (“E-score (-0.5 to 0.5)”: median about -0.043, highest 2% from about 0.37 on). The entries come from a sample that favours the highest values as a whole.

What follows are sequences tested against T1, Upc2 (UniProt Q12151) (assay: PBM E-score (8-mer binding enrichment) (E-score (-0.5 to 0.5)); higher = stronger / more preferred TF binding). Details: protein concentration: 200 nM; construct: GST-full length.
T1 sequence: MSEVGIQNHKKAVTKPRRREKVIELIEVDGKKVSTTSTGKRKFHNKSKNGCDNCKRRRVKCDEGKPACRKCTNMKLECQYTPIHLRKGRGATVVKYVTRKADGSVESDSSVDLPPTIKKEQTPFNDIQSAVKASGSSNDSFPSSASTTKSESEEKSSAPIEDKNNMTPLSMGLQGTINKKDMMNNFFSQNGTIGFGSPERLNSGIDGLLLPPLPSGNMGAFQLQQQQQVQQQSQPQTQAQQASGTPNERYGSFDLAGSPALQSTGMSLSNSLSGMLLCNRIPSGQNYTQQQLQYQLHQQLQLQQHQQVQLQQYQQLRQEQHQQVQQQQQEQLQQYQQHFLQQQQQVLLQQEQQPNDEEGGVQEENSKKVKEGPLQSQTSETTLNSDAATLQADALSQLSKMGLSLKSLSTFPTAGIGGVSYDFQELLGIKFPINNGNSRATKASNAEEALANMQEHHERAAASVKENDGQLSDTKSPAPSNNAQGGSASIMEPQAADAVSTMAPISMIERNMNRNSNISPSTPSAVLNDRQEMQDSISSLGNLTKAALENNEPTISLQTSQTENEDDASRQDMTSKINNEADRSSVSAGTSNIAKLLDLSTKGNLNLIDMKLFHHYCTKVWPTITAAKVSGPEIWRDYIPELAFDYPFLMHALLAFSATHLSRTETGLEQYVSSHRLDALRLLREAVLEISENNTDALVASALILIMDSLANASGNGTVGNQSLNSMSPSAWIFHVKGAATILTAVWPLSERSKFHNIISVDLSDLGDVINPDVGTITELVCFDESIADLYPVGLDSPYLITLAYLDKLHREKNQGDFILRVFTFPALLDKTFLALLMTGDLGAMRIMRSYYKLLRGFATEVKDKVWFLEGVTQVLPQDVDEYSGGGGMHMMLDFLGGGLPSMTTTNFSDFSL
How it was run: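 Yeast transcription factors carrying a GST tag, as full-length proteins or DNA-binding domains, were produced by PURExpress in vitro transcription/translation. About 100-200 nM protein was applied to universal all-10-mer Agilent arrays, double-stranded by primer extension on fresh or once-stripped slides. Bound protein was detected with fluorescent anti-GST, and scans were normalised with masliner. The Universal PBM Analysis Suite gave each ungapped eight-base word, pooled with its reverse complement, an E-score, a modified Wilcoxon-Mann-Whitney statistic.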

Sequence	PBM E-score
ACTGAACA	0.0269
ACGAGATC	0.408
CATGGACA	-0.178
CTGTCGAA	-0.181
CCAGTACA	-0.157
AAAGGTGT	0.0174
CGCCGTTC	0.339
CTTTACGA	0.471
CCTTACTA	0.029
ACTTCGTG	0.0872
CCTATGAG	-0.28
TACAGCAA	0.138
ACAAACGG	0.328
ACGCTAGG	-0.165
GTAAACCA	0.0531
CTTCGATC	0.0841
CCTTTACG	0.418
ACATTTTA	0.187
ACTAGATG	-0.122
ACAAGCCT	-0.166
GGGACGAC	-0.244
GGTATGAC	-0.204
CGATTTGC	-0.0413
ATGTCGTA	0.45
CAAGGTTA	0.0313

Sequence	PBM E-score
ACAACTAC	-0.129
AGAATAGA	-0.17
CCTAAGGA	-0.0656
CCACAGAC	-0.169
GCACGCGA	-0.0589
GAGCACAA	-0.0319
ACCGTAGG	-0.135
ACGTTTAA	0.407
TCTCACCA	-0.14
AGACCCCA	-0.148
CGTACATC	0.352
CGTCGTTA	0.376
CACTTAAG	-0.0164
GAGTACGC	-0.0301
CTCGCTTA	0.423
GTATAAAA	0.348
ACGAGCTC	0.404
AGACGAGG	0.215
CGTAAATC	0.352
GCACTGGA	-0.0891
CGTTCATC	0.353
GCGAGCTA	0.207
GACTCGAA	-0.194
ACAGGTAA	-0.0299
TCGTTAAA	0.466

Sequence	PBM E-score
CATACGAA	0.466
ACACGAGC	0.273
ACTCTTAG	-0.149
CGGCCGTA	0.378
GCACGACA	0.0592
ATCTAAGA	-0.179
ACTCGTTG	0.198
CTTCCACC	-0.173
CCCCAAGG	-0.378
ACGAGGCT	0.406
GAAATGTC	-0.0124
AATACGCC	0.00457
AACGACGC	0.442
CAACGATC	0.11
CTACCATC	0.00378
CTTGCAGA	-0.17
AGTAAACA	0.0452
CGTCTATA	0.0202
CCCAGCCA	-0.0649
AAGGAATT	-0.215
CCGATACA	0.159
ATACGAGC	0.489
GGTCCACA	-0.166
ACTTAACG	0.339
ATGTCGTC	-0.0259

Sequence	PBM E-score
CACGTTAA	0.131
CCAAACGA	0.476
CGTTCGAA	0.221
AATACTAG	0.00488
AAAAACGT	0.0237
CGCATAGC	0.265
ATACGAGG	0.487
ATACGTAT	0.372
ACGTTGCG	0.0848
CTCGTTTC	0.452
AAAGGCTA	-0.173
AGTGGTCC	-0.123
ACGTACCC	0.203
AAAGGAGC	-0.113
ACTCAGTA	0.18
GTCCCGTA	0.25
ACACGGTG	-0.0718
AAATGGCG	-0.0033
ACGAGGCG	0.4
GAGTCGGA	-0.0556
CCTGCCAA	-0.0976
CGGGAGGA	-0.157
ATTTCGCC	0.131
ATCGAGGA	0.0976
AACGAAAT	0.398

Sequence	PBM E-score
GACTCTCA	-0.187
ACCTCGTA	0.462
CAAACGGA	0.318
ACGTAACA	-0.0115
CACCATGC	-0.295
AATCGTTG	0.142
ACGTATAG	0.433
ACGCCATC	-0.0963
GCGTACCA	0.215
AGCCAACC	0.0299
GATCAATC	-0.104
CCGTTCGC	0.201
AGCGTACC	0.212
AGCAGAAG	-0.255
GACGACTA	-0.171
CCAACCCA	-0.236
ATAGTTTG	-0.0286
AAGACTTG	-0.00965
AGCGAGCG	0.281
AAAGCATC	0.0386
GGTCGTTA	0.358
CAGACCAG	-0.0598
GACGAGGC	0.0687
GAAAACGA	0.263
GGACCTTA	0.00047

Sequence	PBM E-score
ATATAATC	-0.158
GGCTTTGA	-0.0097
CGTTAAAC	0.411
CCGAGCTC	0.197
CAAGCGAC	0.169
ACGTTCAA	0.238
CTTACGCC	0.0225
CCGTACAA	0.413
CACGTAAA	0.253
CGTTAAGC	0.432
ACGAACCA	0.376
GATCGTTA	0.291
AAGATGCC	0.00959
CTTAGATA	-0.0328
CGGGGCAG	0.131
CATACGCC	0.307
CCTTTATC	-0.132
CGGAACAA	0.0835
AGTACGGA	0.224
ACCGAACG	0.269
ATCTGAAG	-0.202
TGCGACCA	0.0986
GTTCGTGA	0.0858
AGACGACT	0.0557
CATCATTA	-0.0416

Sequence	PBM E-score
CAAACGAG	0.484
CTTCGTAA	0.427
CGTACGAG	0.465
CAGACTGA	-0.0971
CATACGGC	0.383
CGTTAAGA	0.341
AACACAGA	-0.00201
CGAACGTC	0.135
AAGGAACG	0.347
CGTACCGA	0.398
GCTCCACC	-0.0776
ACTAACCT	0.042
AGTATGAA	0.00208
ATCATCTG	-0.129
CACGTACA	0.272
ACCGTAAC	0.27
CAACAAGC	-0.163
AGATCTCG	0.235
GTACGGCA	0.364
AGTTCAGA	-0.0704
CGTACCAC	0.407
AAACGAGC	0.489
ATGTACTA	0.0361
GATACGCA	0.276
AGTATACA	0.149

Sequence	PBM E-score
AAGACTCA	-0.172
CTAAGTTC	-0.0418
GATGAAAA	0.0354
AGTTTCAT	0.0688
CGTCGATC	-0.0198
CCTCACGA	-0.219
CACTCGTA	0.455
CGTAGTAG	0.108
AGCCTTGC	-0.0435
CAACGAAC	0.257
CGGGTACC	-0.158
ACAGCGCT	0.128
GGTAGTTA	-0.14
ACTTCAGC	-0.178
ACGTAAAG	0.308
CAGGTCGC	0.0637
AGAGCCCG	-0.0194
TGTAAAAA	-0.0321
ATGTACGG	0.373
TGATCCAA	-0.132
CCTAAACC	0.0842
TAAGGCCA	-0.013
CGAAGTAG	0.00964
AAAATACG	0.346
TAATCGAA	0.226

Sequence	PBM E-score
CATCGTAC	0.454
CACGAACA	0.0853
TAAACGCA	0.399
GAAACGCC	0.0519
CGACTTTC	0.0358
ATTAACGA	0.424
ATCCCCTC	-0.0985
ATTCGTGA	0.0183
ATCGTTAA	0.435
GGAAACAA	-0.0508
GAAGTGCA	-0.153
CGTTACGA	0.417
CACGATAC	0.197
GCGGTATA	0.151
AAGATCGT	0.371
CCGAAGAA	-0.127
CAAATCTG	-0.272
TTGTAAAA	0.0751
GCGTTTGA	0.151
CGTAAGAG	0.316
CGCAAACA	0.0866
